Assay [1] in a line: antimalarial activity against Dd2 strain (AID 2302;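 active = growth inhibition above 50% at the single 2 µM test dose, taken to imply half-maximal potency below 2 µM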;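 note: 0% = DMSO untreated growth and 100% = chloroquine plus artemisinin killed control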). Conditions: P. falciparum Dd2 in RBCs, LDH growth readout, 72 h; at 2 µM; hits give high values.
Assay [2] is described as follows: HepG2 cytotoxicity, primary screen, cytotoxicity control for P. falciparum antimalarial project, cell-based, ATP luminescence (AID 2303;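 active = inhibition above 50%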;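 note: 0% = DMSO wells and 100% = digitonin-killed cells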). Conditions: HepG2 viability, 24-48 h, at 10 µM, hits give high values.
For assay [3], the target named is L-lactate dehydrogenase (Plasmodium falciparum (isolate CDC / Honduras)) (UniProt Q27743). Description: PfLDH activity inhibition – cell lysate, 3D7 strain, counter-screen for P. falciparum growth inhibition project (AID 2304).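 Note: 0% = vehicle and 100% = reference inhibitor.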 Conditions: P. falciparum 3D7 crude extract, LDH APAD/NBT absorbance; at 2 µM; hits give high values. Background: A counterscreen serves to expose hits that act by an unwanted route or on another target.
Sequence of L-lactate dehydrogenase (Plasmodium falciparum (isolate CDC / Honduras)) (Q27743 whole entry, looked up): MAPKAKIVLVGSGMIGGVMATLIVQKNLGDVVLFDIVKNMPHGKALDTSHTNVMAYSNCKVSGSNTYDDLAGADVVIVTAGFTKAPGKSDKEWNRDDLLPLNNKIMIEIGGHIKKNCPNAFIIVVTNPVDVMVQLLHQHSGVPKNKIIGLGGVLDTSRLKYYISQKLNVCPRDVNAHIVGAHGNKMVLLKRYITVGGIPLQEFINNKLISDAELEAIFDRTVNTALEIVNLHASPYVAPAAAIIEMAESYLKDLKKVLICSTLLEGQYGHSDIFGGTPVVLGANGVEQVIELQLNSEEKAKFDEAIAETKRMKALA

Assay [4] is described as follows: inhibition of 3D7 malaria parasite growth – strain 3D7 (AID 2306).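 Note: 0% = DMSO wells and 100% = chloroquine plus artemisinin control wells.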 To be noted: P. falciparum 3D7 erythrocytic growth, LDH absorbance, 72 h; at 2 µM; hits give high values.
Assay [5] deals with Calcium-dependent protein kinase 1 (Plasmodium falciparum (isolate 3D7)) (UniProt P62344). Description: PfCDPK1 kinase inhibitors, biochemical, TCAMS library (AID 1159585; cut-off not given, nearly all actives have IC50 up to about 0.98 µM;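 note: inhibitors leave more ATP so luminescence rises with inhibition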). To be noted: recombinant PfCDPK1, Kinase-Glo ATP depletion luminescence. For orientation: Kinase-Glo measures the ATP left after a reaction by luminescence.
Sequence of Calcium-dependent protein kinase 1 (Plasmodium falciparum (isolate 3D7)) (P62344 whole entry, looked up): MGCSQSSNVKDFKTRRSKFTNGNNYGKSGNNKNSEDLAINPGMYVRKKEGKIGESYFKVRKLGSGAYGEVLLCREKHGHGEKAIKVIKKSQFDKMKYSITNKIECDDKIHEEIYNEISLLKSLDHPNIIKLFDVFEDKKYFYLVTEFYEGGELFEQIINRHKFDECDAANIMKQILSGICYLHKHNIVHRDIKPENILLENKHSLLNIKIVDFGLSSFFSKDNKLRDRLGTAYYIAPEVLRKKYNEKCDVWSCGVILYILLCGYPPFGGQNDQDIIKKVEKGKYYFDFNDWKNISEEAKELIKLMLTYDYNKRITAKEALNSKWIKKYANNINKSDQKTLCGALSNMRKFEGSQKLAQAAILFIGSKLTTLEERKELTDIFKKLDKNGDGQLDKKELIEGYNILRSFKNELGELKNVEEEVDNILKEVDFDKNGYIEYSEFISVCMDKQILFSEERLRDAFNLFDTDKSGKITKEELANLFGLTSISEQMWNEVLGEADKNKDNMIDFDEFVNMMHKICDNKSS
Assay [6] concerns the target Plasmodium falciparum protein kinase 6 (PK6, PF3D7_1337100) (UniProt Q8IDW1). Description: PfPK6 kinase inhibitors, biochemical, TCAMS library (AID 1159586). Conditions: recombinant PfPK6, Kinase-Glo ATP depletion luminescence.
In assay [7] the target is Protein kinase 7 (PK7), Plasmodium falciparum 3D7 (PF3D7_0213400) (UniProt Q7YTF7). Description: inhibition of Plasmodium PK7 catalytic activity – biochemical, TCAMS antimalarial set, Kinase-Glo luminescence (AID 1159587). To be noted: recombinant PfPK7, Kinase-Glo ATP depletion luminescence.
Sequence of Protein kinase 7 (PK7), Plasmodium falciparum 3D7 (PF3D7_0213400) (Q7YTF7 1-343): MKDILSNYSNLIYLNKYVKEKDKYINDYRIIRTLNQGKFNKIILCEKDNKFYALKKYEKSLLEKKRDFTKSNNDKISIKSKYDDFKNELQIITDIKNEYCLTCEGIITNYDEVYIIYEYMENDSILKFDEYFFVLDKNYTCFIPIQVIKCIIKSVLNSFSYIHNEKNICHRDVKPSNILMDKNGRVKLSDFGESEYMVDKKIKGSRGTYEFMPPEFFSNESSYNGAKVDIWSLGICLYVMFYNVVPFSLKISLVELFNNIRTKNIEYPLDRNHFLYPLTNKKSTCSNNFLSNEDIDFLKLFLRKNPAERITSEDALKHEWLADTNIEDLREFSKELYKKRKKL
Assay [8] has as its target Calcium-dependent protein kinase 4 (Plasmodium falciparum (isolate 3D7)) (UniProt Q8IBS5). Description: PfCDPK4 kinase inhibitors, biochemical, TCAMS library (AID 1159588; cut-off not given, nearly all actives have IC50 up to about 0.91 µM). Conditions: recombinant PfCDPK4, Kinase-Glo ATP depletion luminescence.

SMILES strings stand for the structures. A number with no mark means an inactive call. For some of these results: Potency and affinity values are given separately. Activity calls are given as the source filed them. Unless noted, the rule behind the calls is not given here.

As a reminder, the inhibition is the drop in the measured response relative to a control, in per cent.

Sequence of Calcium-dependent protein kinase 4 (Plasmodium falciparum (isolate 3D7)) (Q8IBS5 whole entry, looked up): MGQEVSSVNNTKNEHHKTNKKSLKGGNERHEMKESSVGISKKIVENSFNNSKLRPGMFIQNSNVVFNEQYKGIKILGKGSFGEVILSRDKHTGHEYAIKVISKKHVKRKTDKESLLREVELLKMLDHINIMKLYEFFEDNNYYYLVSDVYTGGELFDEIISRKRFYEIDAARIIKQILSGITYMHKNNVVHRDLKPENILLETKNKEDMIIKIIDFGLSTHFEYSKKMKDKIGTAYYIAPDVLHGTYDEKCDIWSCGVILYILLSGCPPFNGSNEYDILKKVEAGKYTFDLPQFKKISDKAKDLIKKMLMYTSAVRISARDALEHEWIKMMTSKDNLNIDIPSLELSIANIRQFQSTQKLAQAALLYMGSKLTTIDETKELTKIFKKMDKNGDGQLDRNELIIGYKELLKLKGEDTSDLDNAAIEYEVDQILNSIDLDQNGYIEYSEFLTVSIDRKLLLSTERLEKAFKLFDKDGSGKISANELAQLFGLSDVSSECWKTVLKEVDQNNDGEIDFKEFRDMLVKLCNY
Sequence of Plasmodium falciparum protein kinase 6 (PK6, PF3D7_1337100) (Q8IDW1 1-305): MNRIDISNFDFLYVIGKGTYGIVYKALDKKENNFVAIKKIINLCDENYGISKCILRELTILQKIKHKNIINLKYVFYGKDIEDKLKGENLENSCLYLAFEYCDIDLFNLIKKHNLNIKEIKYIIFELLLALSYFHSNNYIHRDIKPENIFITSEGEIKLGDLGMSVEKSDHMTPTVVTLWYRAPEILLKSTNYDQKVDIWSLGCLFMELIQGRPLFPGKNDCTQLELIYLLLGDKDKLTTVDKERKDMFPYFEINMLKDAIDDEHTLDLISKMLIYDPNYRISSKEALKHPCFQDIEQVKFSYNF

On to `CCN(CC)Cc1cc(Nc2c3ccc(Cl)cc3nc3cccc(OC)c23)ccc1O`, for which the growth inhibition in assay [1] was 98% (active); in assay [4], 101% (active). Besides, the inhibition in assay [2] is 8%; in assay [3] it was -3%. The result in assay [5], in assay [6], in assay [7] and in assay [8] was inactive.

Regarding `CCCOc1ccc(C(F)(F)F)cc1NC(=O)c1nc2nc(C)cc(C)n2n1`, the growth inhibition is 88% (active) in assay [1] and 90% (active) in assay [4]. Also, the figures for the inhibition in assay [2] and in assay [3] were 7% and -4%, respectively. The result in assay [5], in assay [6], in assay [7] and in assay [8] was inactive.

For the molecule `CC1CCN(c2nc(C(=O)Nc3ccc(F)cc3C(F)(F)F)c(C(C)C)s2)CC1`, the growth inhibition in assay [1] is 66% (active); in assay [4] it was 101% (active). The figures for the inhibition in assay [2] and in assay [3] were 5% and -5%, respectively. Besides, the result in assay [5], in assay [6], in assay [7] and in assay [8] was inactive.

As to `Cc1cccc2[nH]c(-c3cccc(-c4cccc(CNCc5cccc(N)c5)c4)c3)nc12`, the growth inhibition in assay [1] was 73% (active); in assay [4], 101% (active). The inhibition is 14% in assay [2] and 1% in assay [3]. Further, the outcome in assay [5], in assay [6], in assay [7] and in assay [8] was inactive.

As for `CN(C)C(=O)c1cc(CNCc2ccccc2)ccc1-c1cccc(CNCc2ccc(-c3ccccc3)cc2)c1`, the results for the growth inhibition in assay [1] and in assay [4] were 12% and 90% (active), respectively. Further, the results for the inhibition in assay [2] and in assay [3] were 27% and -3%, respectively. Further, the outcome in assay [5], in assay [6], in assay [7] and in assay [8] was inactive.

In the case of `CN(C)CCNC(=O)[C@H](Cc1ccccc1)NC(=O)c1ccc(O)c(-c2ccc(Cl)c(Cl)c2)c1`, the growth inhibition in assay [1] was 0%; in assay [4], 98% (active). Besides, the inhibition in assay [2] is -1%; in assay [3], -6%. In addition, the result in assay [5], in assay [6], in assay [7] and in assay [8] was inactive.

`CC(CNc1nc(NCC(c2ccccc2)c2ccccc2)c2[nH]cnc2n1)c1ccccc1` (stereo not given): the growth inhibition in assay [1] was 24%; in assay [4], 93% (active). In addition, the values for the inhibition in assay [2] and in assay [3] were 5% and -8%, respectively. The outcome in assay [5], in assay [6], in assay [7] and in assay [8] was inactive.

Take `O=C(Nc1cccc(-c2ccc(-c3nc4ccccc4[nH]3)s2)c1)c1ccncc1`: the growth inhibition was 29% in assay [1] and 92% (active) in assay [4]. Also, the inhibition in assay [2] is 67% (active); in assay [3], -9%. Further, the result in assay [5], in assay [6], in assay [7] and in assay [8] was inactive.

As for `O=C(Nc1ccc(F)cc1)c1cnc(N2CCN(c3ccncc3)CC2)c(Cl)c1`, the growth inhibition in assay [1] is 81% (active); in assay [4], 100% (active). Besides, the inhibition in assay [2] was 41%; in assay [3], -3%. Also, the outcome in assay [5], in assay [6], in assay [7] and in assay [8] was inactive.

Take `NC1=NC2(CCCC2)N(c2ccc(Cl)cc2)C(N)=N1`: the results for the growth inhibition in assay [1] and in assay [4] were -1% and 97% (active), respectively. Besides, the figures for the inhibition in assay [2] and in assay [3] were -8% and -6%, respectively. Moreover, the outcome in assay [5], in assay [6], in assay [7] and in assay [8] was inactive.

Turning to `CCCNCc1ccc(-c2ccc(CN(Cc3cccs3)C(=O)C3CCN(C)CC3)cc2)nc1`, the values for the growth inhibition in assay [1] and in assay [4] were 35% and 99% (active), respectively. The inhibition in assay [2] was 10%; in assay [3] it was -3%. For the same molecule, the outcome in assay [5], in assay [6], in assay [7] and in assay [8] was inactive.

In the case of `COc1ccc(C2CCC(NCCCCNC(=O)c3ccc(NC(=O)c4ccc(Cl)cc4)cc3)CC2)cc1` (stereo not given), the growth inhibition in assay [1] was 7%; in assay [4] it was 99% (active). Besides, the results for the inhibition in assay [2] and in assay [3] were 23% and -6%, respectively. Also, the outcome in assay [5], in assay [6], in assay [7] and in assay [8] was inactive.

Regarding `CCc1cn2c3c(cc(C(=O)N[C@@H](Cc4ccccc4)[C@H](O)CNC4CCC4)cc13)N(C)S(=O)(=O)CC2`, the growth inhibition in assay [1] and in assay [4] was 98% (active) throughout. Also, the inhibition in assay [2] is -4%; in assay [3], -3%. Besides, the outcome in assay [5], in assay [6], in assay [7] and in assay [8] was inactive.

For `Cc1ccc(NC(=O)c2ccc3ncccc3c2)cc1OC1CCN(Cc2ccc(F)cc2)C1` (stereo not given), the growth inhibition was 28% in assay [1] and 83% (active) in assay [4]. Besides, the inhibition in assay [2] was 11%; in assay [3], 3%. Further, the result in assay [5], in assay [6], in assay [7] and in assay [8] was inactive.

For `O=C1COC2(CN1C1CCN(Cc3ccc(O)cc3Cl)C1)c1ccccc1-c1ccccc12` (stereo not given), the growth inhibition was 70% (active) in assay [1] and 82% (active) in assay [4]. For the same molecule, the results for the inhibition in assay [2] and in assay [3] were 10% and -1%, respectively. Besides, the result in assay [5], in assay [6], in assay [7] and in assay [8] was inactive.

As for `COc1ccc2nc(N(CCCn3ccnc3)C(=O)C=Cc3cccs3)sc2c1`, the growth inhibition is 26% in assay [1] and 92% (active) in assay [4]. Further, the inhibition in assay [2] was 8%; in assay [3], -3%. Further, the result in assay [5], in assay [6], in assay [7] and in assay [8] was inactive.

Consider `O=C(/C=C/c1ccc(Cl)c(Cl)c1)NCCCCCN1CCC(n2c(=O)[nH]c3ccccc32)CC1`, for which the growth inhibition was -1% in assay [1] and 97% (active) in assay [4]. The figures for the inhibition in assay [2] and in assay [3] were 38% and 2%, respectively. In addition, the outcome in assay [5], in assay [6], in assay [7] and in assay [8] was inactive.

Take `CNc1ccc(CNCc2ccc(-c3ccc(-c4nc5ccc(C(F)(F)F)cc5[nH]4)cc3)cc2)cc1`: the growth inhibition in assay [1] was 98% (active); in assay [4], 101% (active). Further, the inhibition in assay [2] is 53% (active); in assay [3], -3%. Also, the outcome in assay [5], in assay [6], in assay [7] and in assay [8] was inactive.

For `COC(=O)c1ccc(CN2CCC(N(Cc3cccc(Oc4ccccc4)c3)S(=O)(=O)c3ccc(NC(C)=O)cc3)CC2)cc1`, the growth inhibition in assay [1] was 86% (active); in assay [4] it was 82% (active). The inhibition in assay [2] is -1%; in assay [3] it was -6%. Also, the result in assay [5], in assay [6], in assay [7] and in assay [8] was inactive.

`O=C(Nc1ccc(-c2ccc(-c3nc4ccccc4[nH]3)s2)cc1)Nc1ccc(F)c(F)c1F`: the growth inhibition in assay [1] is 97% (active); in assay [4] it was 99% (active). In addition, the inhibition in assay [2] is 57% (active); in assay [3], 5%. Further, the result in assay [5], in assay [6], in assay [7] and in assay [8] was inactive.

The record behind these values is PubChem BioAssay.
